Source: PubChem BioAssay (NCI)
Values joined by “and” are separate entries in the source; they are usually repeats but may differ in a detail not shown here. Equal values may be shown once. This is part of a sample that, as a whole, favours compounds with a hit. Of some 79,000 tested, about 15% had one in any assay. Active and inactive are the calls of the source. Rule as the data show it: active = growth inhibition above about 70%; inactive = the rest.

How the values were obtained:
[1] = NCI Yeast Anticancer Drug Screen. Data for the rad50 strain (AID 155);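 also: 0% = growth of vehicle-only cultures of the same strain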; conditions: S. cerevisiae rad50 strain growth inhibition, hits give high values; at 50.0 µM unless noted
In short: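 Inhibition values express reduced yeast growth in compound-treated cultures relative to vehicle-treated controls.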

[2] = NCI Yeast Anticancer Drug Screen. Data for the mec2-1 strain (AID 157); conditions: S. cerevisiae mec2-1 strain, hits give high values; at 50.0 µM unless noted
In short: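 Compounds were applied to mec2-1 yeast cells. Their growth was then compared with that of vehicle-treated cultures to give growth inhibition.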

[3] = NCI Yeast Anticancer Drug Screen. Data for the sgs1 mgt1 strain (AID 161);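 also: 0% = growth of cultures given vehicle only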; conditions: S. cerevisiae sgs1 mgt1 strain, hits give high values; at 50.0 µM unless noted
In short: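 Percent growth inhibition was derived by comparing compound-exposed mutant yeast with vehicle-exposed cultures. The strain carries alterations in DNA damage repair.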

[4] = NCI Yeast Anticancer Drug Screen. Data for the cln2 rad14 strain (AID 165);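 also: 0% = growth equal to vehicle treated cultures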; conditions: S. cerevisiae cln2 rad14 strain, hits give high values; at 50.0 µM unless noted
In short: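 Strain: cln2 rad14 yeast, altered in cell cycle control and DNA damage repair. Read-out: growth inhibition vs vehicle.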

[5] = NCI Yeast Anticancer Drug Screen. Data for the bub3 strain (AID 167); conditions: S. cerevisiae bub3 mutant strain, hits give high values; at 50.0 µM unless noted
In short: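 Steps: expose the mutant yeast strain to compound; grow alongside vehicle-treated cultures; measure growth; express inhibition against the vehicle cultures.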

[6] = NCI Yeast Anticancer Drug Screen. Data for the mlh1 rad18 strain (AID 175); conditions: S. cerevisiae mlh1 rad18 strain growth inhibition, hits give high values; at 50.0 µM unless noted
In short: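 A repair-deficient yeast strain is exposed to test compound, and growth is scored relative to vehicle-treated controls.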

Measured: growth inhibition

O=C(Oc1cccc(OC(=O)c2ccccc2O)c1)c1ccccc1O
inactive: [1] -1.05% | [2] -7.95% | [3] 9.8% | [4] -30.8% | [5] 25.9% | [6] -5.35%

O=C(NCCCl)NC1CCCCCC1
inactive: [1] -10.8% | [2] -3.6% | [3] -16% | [4] -9.35% | [5] -3.05% | [6] 2.05%

CC(C)(O)C1CC(=O)C(C)(C2C(O)CC3(C)C4CC=C5C(CCC(O)C5(C)C)C4(C)C(=O)CC23C)O1 (stereo unspecified)
inactive: [1] 65% | [2] 63% | [3] 45% | [4] 42.9% | [5] 56.1% | [6] 47.6%

C[N+]1(CCN[N+]2(C)CCCCC2)CCc2ccccc2C1 (stereo unspecified)
inactive: [1] -5.55% | [2] -14.7% | [3] -44.5% | [4] -20.3% | [5] -39.3% | [6] -3.25%

ClCc1ccc(OCc2ccccc2)cc1
inactive: [1] -2.85% | [2] -1.45% | [3] -11.2% | [4] 9.3% | [5] -29.1% | [6] -6.25%

COc1ccc(OC2OC(CO)C(O)C(O)C2O)cc1 (stereo unspecified)
inactive: [1] 8.9% | [2] -0.1% | [3] -4.3% | [4] 18.1% | [5] 6.5% | [6] -50.6%

COc1ccc(O)cc1C=O
inactive: [1] -6.4% | [2] -7.05% | [3] -10.6% | [4] 4% | [5] -7.35% | [6] -4.75%

COc1ccc2c3c(ccc2c1)[C@@H]1C/C(=C(\OC(C)=O)C(F)(F)F)C(=O)[C@@]1(C)CC3
inactive: [1] -0.85% | [2] -4.85% | [3] 0.4% | [4] 20.8% | [5] -11.2% | [6] 20.3%

COC1=NS(=O)(=O)C2CCCCCCC2O1 (stereo unspecified)
inactive: [1] 11.1% | [2] -2.85% | [3] 1.15% | [4] -74.2% | [5] 10.6% | [6] -7.4%

Cn1c2c(c(=O)c3ccccc31)CC(O)C(C)(C)O2 (stereo unspecified)
inactive: [1] -23.6% | [2] -35.7% | [3] -6.4% | [4] 6% | [5] 3.35% | [6] -2.65%

CCCCN(CCCC)CCC(O)c1cc(-c2ccc(C(F)(F)F)cc2)nc(C(F)(F)F)c1 (stereo unspecified)
active: [1] 98.5% | [3] 97.6% | [4] 97.8% | [6] 96.8%
inactive: [2] 56.2% | [5] 47.1%

CC(C)C(=O)Nc1nc2nc[nH]c2c(=O)[nH]1
inactive: [1] 11.6% | [2] -23.6% | [3] 24.9% | [4] 12.8% | [5] -7.95% | [6] -22.9%

O=C1CSC(c2cc([N+](=O)[O-])ccc2Cl)N1c1nncs1 (stereo unspecified)
inactive: [1] 22.1% | [2] 15.6% | [3] 37.2% | [4] 19.1% | [5] 21.7% | [6] 28.4%

CC#CC#C/C(=C/C=CC(=O)OC)SC
inactive: [1] 1.95% | [2] -18.9% | [3] 13.7% | [4] 12.3% | [5] 6.6% | [6] -38.2%

COc1ccccc1N=Nc1c(O)n(-c2ccccc2)c(=S)n(-c2ccccc2)c1=O
inactive: [1] 36.2% | [2] -4.55% | [3] 26.8% | [4] -9.3% | [5] -2.85% | [6] 8.9%

CSc1ncc(C(N)=O)c(N)n1
inactive: [1] -2.05% and 12% | [2] 3.5% and -12.9% | [3] -3.35% and -9.65% | [4] -38% and -12.4% | [5] -6.7% and -12.6% | [6] 2.45% and 13.2%

N#CCC(=O)OCCCc1ccccc1
inactive: [1] 15.8% | [2] 9.2% | [3] -1.5% | [4] -32.5% | [5] 2.65% | [6] 0.45%

CCCCS(=O)/C=C\S(=O)CCCC (stereo unspecified)
inactive: [1] -7% | [2] 6.3% | [3] 4.75% | [4] -16.2% | [5] 8.55% | [6] 1.6%

S=C(NC1CCCCC1)SSSSC(=S)NC1CCCCC1
inactive: [1] 15.7% | [2] 5% | [3] 22.2% | [4] 9.55% | [5] 13.9% | [6] 20.2%

CN(Cc1ccc2nc(N)nc(N)c2c1)c1ccc(C(=O)NC(CCC(=O)O)C(=O)O)cc1 (stereo unspecified)
active: [2] 88.8% | [3] 77.8%
inactive: [1] 65.3% | [4] 4.7% | [5] -24.5% | [6] 33.3%

C=CCNC(=S)N/C=C(\C#N)C(N)=O
inactive: [1] -24.4% | [2] -40.3% | [3] -27.2% | [4] -7.15% | [5] -12.6% | [6] -41.5%
